A selection: hits, their analogues and other compounds. The true share with any hit is near 19%.
RORgamma inh – ROR gamma (mouse) transcription inhibition; AID 2551; actives 5.4% (n = 310,000); Drosophila S2 Gal4-RORgamma UAS-luciferase reporter, 20 h; Potency, µM (highest dose often 53.6 µM), for the others: at the top dose activity change, negative = inhibition, actives largely listed as inhibitors; also: nearly all actives have a fitted effect of over 60% in size
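Luminescence from a UAS-regulated Photinus luciferase reporter in stably transfected Drosophila Schneider cells is measured; decreased signal marks ROR gamma inhibition. Fusion expression is induced by 700 uM copper sulfate for 20 hr.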
Gal4-VP16 FLuc – counter-screen for ROR gamma inhibitors: Gal4-VP16 reporter; Drosophila S2 Gal4-VP16 UAS-luciferase, luminescence, 20 h; Potency, µM (top dose mostly 53.6 µM), without a hit: top-dose activity, negative = inhibition, usual class: inhibitors; actives 3.5% (n = 310,000);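 also: Gal4-VP16 expression switched on by copper sulfate through the metallothionein promoter; nearly all actives have a fitted effect of over 50% in size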
DT40 TDP1 CPT – DT40-hTDP1 cell growth loss with CPT; chicken DT40 Tdp1-/-;hTDP1 cells + 20 nM CPT, ATP luminescence, 48 h; Potency, µM (titrated, usually from 46.2 µM), for inactives: top-dose activity change, negative = growth inhibition, hits mostly inhibitors; actives 12% (n = 420,000); also: nearly all actives have a fitted effect of over 55% in size
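Cell growth measured by CellTiter-Glo luminescence after a minimum 48 h, 37 C compound exposure with 20 nM CPT in Tdp1-knockout DT40 cells stably expressing hTDP1, seeded 400/well; qHTS titration format.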
TDP1 inh – TDP1 (human) enzyme inhibition. Q9NUW8. recombinant TDP1, AlphaScreen DNA substrate cleavage. Potency, µM (doses to about 130 µM), for inactives: at the top dose activity change, negative = inhibition, hits mostly inhibitors. actives 0.28% (n = 350,000). AID 485290; also: nearly all actives have a fitted effect of over 40% in size
Target sequence (Q9NUW8 whole entry, looked up): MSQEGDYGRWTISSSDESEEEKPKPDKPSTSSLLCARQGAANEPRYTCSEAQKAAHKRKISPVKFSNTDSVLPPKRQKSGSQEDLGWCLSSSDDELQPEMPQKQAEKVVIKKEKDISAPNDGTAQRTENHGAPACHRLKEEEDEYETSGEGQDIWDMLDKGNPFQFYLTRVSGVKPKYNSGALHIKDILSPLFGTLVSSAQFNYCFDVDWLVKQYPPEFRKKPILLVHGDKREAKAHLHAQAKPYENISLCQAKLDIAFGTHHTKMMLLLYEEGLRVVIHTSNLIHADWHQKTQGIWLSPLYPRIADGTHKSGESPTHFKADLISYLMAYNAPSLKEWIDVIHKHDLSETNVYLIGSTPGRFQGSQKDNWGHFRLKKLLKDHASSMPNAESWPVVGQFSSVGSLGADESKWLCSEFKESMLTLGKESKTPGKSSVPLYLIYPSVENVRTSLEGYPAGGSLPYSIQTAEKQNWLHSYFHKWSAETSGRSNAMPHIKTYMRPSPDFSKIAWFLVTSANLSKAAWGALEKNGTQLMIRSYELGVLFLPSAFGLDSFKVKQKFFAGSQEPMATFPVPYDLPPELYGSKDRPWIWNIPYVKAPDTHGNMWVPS
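Steps: enzyme plus compound, 15 min RT; add biotin/phosphotyrosine-FITC oligonucleotide (15 nM final), react 5 min; add donor/acceptor beads (10 ug/ml final), 10 min; read AlphaScreen. Tdp1 at 1 nM final.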
DT40 TDP1 no CPT – qHTS for Inhibitors of human tyrosyl-DNA phosphodiesterase 1 (TDP1): qHTS in cells in absence of CPT; DT40 Tdp1-/- hTDP1 cells, no CPT, ATP luminescence, 48 h; Potency, µM (top dose mostly 46.2 µM), without a hit: at the highest dose activity change, negative = growth inhibition, hits mostly inhibitors; actives 15% (n = 420,000); AID 686978, 2013; also: nearly all actives have a fitted effect of over 55% in size
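Luminescent ATP content (CellTiter-Glo) served as the growth readout. Knockout chicken DT40 cells expressing human TDP1 were exposed to compounds without camptothecin for a minimum 48 hr at 37 °C.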
Starred values were filed as active, the others as inactive; ? = inconclusive; . = no result given; [ ] = another dose, or the depositor's remark. Calls follow the shape of the dose curve; as a rule, active = well fitted curve in the direction sought with a large enough effect; inconclusive = small, poorly fitted or top-dose-only effect, or another doubt; inactive = no such curve, though single readings can be large; an effect the other way counts as inactive or inconclusive. % is scaled to controls: 0 for no effect and ±100 for the full control effect; potency is read from the fitted curve at half-maximal effect.

SMILES | RORgamma inh | Gal4-VP16 FLuc | DT40 TDP1 CPT | TDP1 inh | DT40 TDP1 no CPT
CC(C)(C)c1cc(NC(=O)c2ccco2)no1 | ? | ? | -5% | 1% | 5%
COc1cccc(CN2CCC2(C)C(=O)Nc2cccc3cccnc23)c1F (configuration not stated) | . | . | ? | . | 18µM*
Clc1ccccc1N1CCN(Cc2nnc(-c3ccccc3)o2)CC1 | . | . | -27% | 6% | ?
Cc1ccc(-n2ncc3c(=O)[nH]c(SCC(=O)NCC4CCCO4)nc32)cc1 (configuration not stated) | . | . | 0% | 1% | -4%
COc1cc(/C=N/NC(N)=S)ccc1OC(=O)c1ccc(C)cc1 | 20µM* | ? | -20% | 11% | -18%
COC(=O)c1cc(-c2cc(OC)ccc2OC)nc2c1c(=O)n(C)c(=O)n2Cc1ccccc1 | -1% | -17% | 16µM* | . | 18µM*
Cc1cccc(N2CCN(C(=O)c3ccc4c(c3)N(Cc3cccc(Cl)c3)C(=O)c3ccccc3S4=O)CC2C)c1 (configuration not stated) | . | . | 5.8µM* | 7% | 6.5µM*
O=C1CC(N2CCC(c3nc4ccccc4[nH]3)CC2)C(=O)N1c1ccccc1F (configuration not stated) | -6% | 0% | 26µM* | 3% | ?
Cc1ccc(O/C=C2/Nn3c(nnc3-c3cc(-c4ccccc4)n[nH]3)S2)cc1 | . | . | 7.1µM* | 2% | 16µM*
CCOc1ccc(NC(=O)NC(C)c2c(-n3cccc3)sc(C)c2C)cc1 (configuration not stated) | . | . | ? | 10% | ?
Cc1cccc(CN2CCc3c([nH]c4ccccc34)C2)c1 | 1% | -1% | 21µM* | . | 18µM*
CC(C)CCNc1ncnc2c1cnn2-c1cccc(Cl)c1 | . | . | ? | -3% | ?
COCC(=O)c1[nH]c2ccccc2c1C | 2% | 2% | 26µM* | 4% | ?
CCCCN1CCCc2cc(CN(CCCN3CCOCC3)C(=O)Nc3ccc(OCC)cc3)ccc21 | . | . | 18µM* | 9% | 18µM*
COC(=O)c1ccc(CN2CCCC(CNC(=O)Cc3ccc(OC)cc3)C2)cc1 (configuration not stated) | 1% | 1% | -3% | . | 10%
CCn1c(=S)[nH]c2cc(Cl)ccc21 | 5.6µM* | 25µM* | 3% | 4% | -1%
Cc1ccc(NCC(=O)Nc2cccc(F)c2)cc1S(=O)(=O)N1CCCCCC1 | ? | ? | ? | 2% | 16µM*
Cc1ccc(-c2nnc(-c3ccccc3)o2)cc1 | ? | 10µM* | -22% | 0%[56.1 µM] | ?
COc1ccc(-c2[nH]c3ccccc3c2SCCNC(=O)c2cc(OC)c(OC)c(OC)c2)cc1 | . | . | 5.2µM* | 3% | 3.7µM*
CCc1nc2ccc(C(=O)Nc3ccc(OC)c(OC)c3)cn2c1N(CC)Cc1cccc(Br)c1 | . | . | 23µM* | . | 23µM*
CC1CN(C(=O)c2cccc(S(=O)(=O)N3CCN(c4ccccc4)CC3)c2)CC(C)O1 (configuration not stated) | . | . | 15µM* | 1% | ?
Cc1ccc(NC(=O)c2noc(C(C)C)c2[N+](=O)[O-])cc1 | -10% | -6% | 13µM* | 2% | 18µM*
CCc1cccc(CC)c1NC(=O)C1SC(=Nc2ccccc2C)C(c2nc3ccccc3s2)=C1N (configuration not stated) | -22% | 2% | ? | 10% | 23µM*
COCCn1c(C)cc(C(=O)COC(=O)c2ccccc2Br)c1C | -41% | ? | -19% | 5% | ?
COCCCNC(=S)Nc1ccc2nc3n(c(=O)c2c1)CCCCC3 | 7% | -4% | -13% | 0% | -2%
SMILES | RORgamma inh | Gal4-VP16 FLuc | DT40 TDP1 CPT | TDP1 inh | DT40 TDP1 no CPT
CC(C)Nc1nc(Oc2cccc(Cl)c2Cl)cc(C(F)(F)F)n1 | ? | ? | -22% | -12% | ?
O=Nc1[nH]c(=O)c(/C=C(\O)c2ccccc2)nc1NO | -32% | -25% | ? | . | 16µM*
c1ccc(-c2cc3c(N4CCN(c5ncccn5)CC4)ncnc3s2)cc1 | 17% | 0% | ? | -7% | ?
CC(C)C[C@H]1COCCS(=O)(=O)N1Cc1cccc(Cl)c1 | . | . | 15µM* | . | ?
Nc1ncnc2c1ncn2[C@@H]1O[C@H](C(=O)N2CCC(F)(F)CC2)[C@@H](O)[C@H]1O | . | . | -7% | . | -17%
CCOc1ccc(CCNC(=O)c2ccc3ccccc3n2)cc1OCC | 15% | 28% | 18µM* | 0% | 8.2µM*
Cn1cc(C[C@H](C(=O)O)N2C(=O)c3ccc(C(=O)O)cc3C2=O)c2ccccc21 | -3% | 2% | . | 5% | .
CC(CN1CCCCC1)C(=O)NNC(=O)C12CC3CC(CC(C3)C1)C2 (configuration not stated) | -27% | -7% | 6% | 2% | -2%
Nc1ncncc1-c1ccc([N+](=O)[O-])cc1 | 2% | 1% | 16µM* | 2% | ?
COc1cc(/C=N/NC(=O)c2ccccn2)ccc1OC(=O)c1ccc(Br)cc1 | -94% | -22% | 18µM* | 1% | ?
CCOC(=O)[C@H]1[C@H]2COc3ccc(Cl)cc3[C@@H]2N2C(=O)CN(Cc3ccc(F)cc3)C(=O)[C@@]12C | . | . | ? | 1% | ?
CN(C)c1ccc(/C=C/c2cc[n+]([O-])cc2)cc1 | -31% | -26% | . | 2% | .
COc1ccc(S(=O)(=O)N2CCOC2CNC(=O)C(=O)NCCc2ccc(OC)c(OC)c2)cc1 (configuration not stated) | ? | ? | 16µM* | 8% | ?
CCOc1ccccc1NC(=O)N1CCCc2ccccc21 | 0% | 5% | ? | -9%[56.1 µM] | -3%
Cc1ccc(C)c(N2CCN(c3c(CN4CCCC4)c(=O)oc4ccccc34)CC2)c1 | . | . | 21µM* | -2% | 26µM*
Cc1c(NC(=O)CSCc2ccc(Br)cc2)c(=O)n(-c2ccccc2)n1C | -6% | -2% | -21% | 2% | 11%
COc1ccccc1OCCC(=O)O | 8% | 8% | 0% | -3% | 10%
Cc1cccc(N(Cc2cc3ccccc3[nH]c2=O)C(=O)c2ccco2)c1C | -3%[10 µM] | 1% | 26µM* | 7% | -84%
CN(C)S(=O)(=O)c1ccc2c(c1)N(CC(=O)N1CCCCC1)CCS2 | . | . | . | 3% | .
Cc1ccc(C)c(C(=O)C(C)Sc2nc3nn(-c4ccccc4)c(=O)c-3c3n2CCCCC3)c1 (configuration not stated) | 11% | 0% | ? | 6%[56.1 µM] | 21µM*
Cc1ccc(C)c(CN2C(=O)c3ccccc3S(=O)(=O)c3ccc(C(=O)N4CCN(C)CC4)cc32)c1 | 8% | -14% | 0% | 6% | -29%
COC(=O)C(C)(C)c1cccnc1C#N | . | . | 5% | . | 5%
O=C(CCCn1c(=S)[nH]c2ccsc2c1=O)Nc1ccc2c(c1)OCCO2 | 11µM* | ? | 8% | 6% | -4%
CCc1ccc(NC(=O)C(=O)c2cn(CC(=O)N3CCCCC3)c3ccccc23)cc1 | 28% | 29% | -25% | 0% | ?
